The campaign covered roughly 96,000 compounds. About 80 (0.08%) were called active. No rule for the calls is given here. Only a sample is shown. Measured potencies and affinities stand elsewhere.
Target: Alkaline phosphatase, placental type (Homo sapiens) (UniProt P05187)
Experiment: PLAP enzyme inhibitors, biochemical, luminescence, HTS (AID 690)
Settings: purified PLAP, luminescent substrate; at 20 µM; stronger effect = higher value

Alkaline phosphatase, placental type (Homo sapiens), sequence (P05187 whole entry, looked up): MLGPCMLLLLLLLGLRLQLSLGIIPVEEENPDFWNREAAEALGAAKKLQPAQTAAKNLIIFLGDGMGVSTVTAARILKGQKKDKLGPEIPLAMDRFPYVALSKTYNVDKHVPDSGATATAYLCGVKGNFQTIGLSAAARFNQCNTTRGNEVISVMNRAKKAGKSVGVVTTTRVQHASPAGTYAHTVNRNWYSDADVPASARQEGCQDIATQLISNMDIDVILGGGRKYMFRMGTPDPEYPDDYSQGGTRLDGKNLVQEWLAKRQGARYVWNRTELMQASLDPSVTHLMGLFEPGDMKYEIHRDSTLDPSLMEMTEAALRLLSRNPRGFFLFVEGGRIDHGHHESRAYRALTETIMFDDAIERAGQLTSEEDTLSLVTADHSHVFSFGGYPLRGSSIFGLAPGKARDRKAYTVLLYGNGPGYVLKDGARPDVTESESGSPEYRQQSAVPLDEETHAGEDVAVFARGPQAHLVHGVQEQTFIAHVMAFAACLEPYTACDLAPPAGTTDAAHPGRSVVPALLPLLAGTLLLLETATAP

inhibition, inactive:
COc1ccc(OCCNc2cc(Cl)ccc2[N+](=O)[O-])cc1 4.1%
COc1cccc(OCCNc2cc(N3CCCCC3)ccc2[N+](=O)[O-])c1 -2.3%
CCC(=O)NCCc1nc2cc(NC(=O)c3ccccc3OC)ccc2n1C -60.5%
CCOC(=O)c1c(C)n(CC(COC(C)=O)OC(C)=O)c2ccc(OC(C)=O)cc12 (centres undefined) -45.7%
CCCCN(CCCC)S(=O)(=O)c1ccc(C(=O)Nc2nnc(CSC)o2)cc1 -15.3%
c1ccc([C@H]2CC3C[C@@H](c4ccccc4)N2O3)cc1 -8.8%
O=C(NC1CCCCCC1)c1nc2ncccn2n1 2.9%
COc1cc(/C=N/N(C)c2ccccc2)cc(Cl)c1O 5.2%
CCOc1cc(/C=C2\CCC/C(=C\c3cc(Cl)c(O)c(OCC)c3)C2=O)cc(Cl)c1O 26.7%
N#CC(/C(=N/S(=O)(=O)c1cccs1)c1ccccc1)c1nc2ccccc2[nH]1 (centres undefined) -67.4%
O=C(Nc1ccc(Br)cc1)c1cnccn1 -8.2%
Cc1nc2c(cc(Oc3ccc(S(=O)(=O)N4CCOCC4)cn3)c3ccsc32)s1 -48.6%
CN(C)C(C(=O)NC1CCCCC1)c1ccc(Cl)cc1 (centres undefined) -18%
O=C(Nc1ccc2c(c1)OCCO2)C1c2ccccc2C(=O)N2CCc3ccccc3C12 (centres undefined) 14.8%
Clc1ccc(/C=C/c2nc3ccccc3[nH]2)cc1 4.3%
Clc1cccc(Cl)c1/C=C/c1nc2ccccc2[nH]1 14.1%
Clc1nc(-c2n[nH]nc2Cl)n[nH]1 14.3%
Nc1nnc(-c2cc3ccccc3oc2=O)s1 3.8%
CNc1nnc(-c2cc3cc(Cl)ccc3oc2=O)s1 -24.2%
CC1(C)Cc2c(sc3nc4n(c(=O)c23)CCC4)CO1 -3.1%
CC1(C)Cc2c(sc3nc4n(c(=N)c23)CCC4)CO1 -9.9%
CCCN1C(=O)NC2(O)C(=O)c3ccccc3C12O (centres undefined) 0.4%
C=CCOC(=O)C1=C(C)NC2(O)c3ccccc3C(=O)C12O (centres undefined) 10.9%
CCSc1nc2c(c(=O)n1CC)SC(C)C2 (centres undefined) -16%
Cn1c(=O)c2c(nc(NCCNC(=O)c3ccco3)n2Cc2ccc(Cl)cc2Cl)n(C)c1=O 6.4%
CN1/C(=C\C(=O)c2ccco2)C(C)(C)c2ccccc21 3.8%
CN1/C(=C/C=N/n2cnnc2)C(C)(C)c2ccccc21 16.4%
C=CCn1c(Cc2csc(N)n2)nnc1SCC(=O)Nc1ccccc1C(F)(F)F 21.5%
CC(=O)c1cc2c(C)cc(=O)oc2cc1O 15.2%
CC(=O)Oc1ccc2c(C)cc(=O)oc2c1 24.6%
CCOC(=O)C(C)n1cnc2c(cnn2-c2ccc(Cl)cc2)c1=O (centres undefined) 1.3%
CCc1nnc(NC(=O)c2ccc(S(=O)(=O)N3CCCCCC3)cc2)s1 -15.9%
COc1ccc(C(c2nnnn2C2CCCC2)N2CCC(C(N)=O)CC2)c(OC)c1 (centres undefined) -65.7%
Cc1cc([N+](=O)[O-])ccc1NCc1ccccc1 47.4%
COc1ccc(CNc2cc([N+](=O)[O-])ccc2OC)cc1 31.1%
Cc1cc(-c2nc3ncccc3o2)ccc1NC(=O)CC(C)C -19.3%
CSc1cccc(NC(=O)Nc2ccccc2)c1 2.1%
CSc1cccc(NC(=O)/C=C/c2ccc(Cl)cc2)c1 20.8%
CCS(=O)(=O)n1nc(-c2ccc(C)cc2)nc1N 13.8%
CCCN1C(=O)/C(=C/C=C2\N(CC)c3ccccc3C2(C)C)SC1=S 22.7%
CCN1C(=O)C(O)(CC(=O)/C=C/C=C/c2ccccc2)c2ccccc21 (centres undefined) -9.7%
Cn1c(=O)oc2cc(S(=O)(=O)N3CCC(C(=O)N4CCc5ccccc5C4)CC3)ccc21 12.8%
Cc1ccc(NC(=S)NCCC(c2ccccc2)c2ccccc2)c(C)c1 -44%
O=C1CC(SCCc2nc3ccccc3[nH]2)C(=O)N1c1ccc(Cl)cc1 (centres undefined) -15.3%
COc1ccc(C2=C(C=Nc3c(C)n(C)n(-c4ccccc4)c3=O)C(c3ccccc3C)c3ccccc3O2)cc1OC (centres undefined) -61%
Cc1ccc(NC(=O)CCn2cccc2)cc1C 5.5%
O=C(CSc1nc2ccccc2s1)N1c2ccccc2Sc2ccc(Cl)cc21 9.1%
O=c1oc2ccccc2n1CSc1nc2ccccc2s1 46.4%
CCOc1ccc(C(CCc2ccccc2)NC(=O)c2ccccc2OC)cc1OCC (centres undefined) -15.5%
CS(=O)(=O)N1CCN(c2nc3ccccc3s2)CC1 2.4%
COc1ccc(NC(=O)/C(C#N)=C/c2ccc(Br)o2)cc1 -0.4%
COc1cc(/C=C(\C#N)C(=O)Nc2ccc(SC(F)F)cc2)cc(OC)c1OC -62%
CCc1ccc(/C(C)=N\Nc2ccc([N+](=O)[O-])cc2)cc1 26.2%
C/C(=N\Nc1nc(N)cc(Cl)n1)c1cccc([N+](=O)[O-])c1 -13.2%
COCCNC(=O)C(c1cccc(OC)c1)N(C(=O)Cn1nnc2ccccc21)c1cccnc1 (centres undefined) -24%
CCOc1ccccc1C(=O)Nc1ccc(S(=O)(=O)N2CCOCC2)cc1 -60.6%
O/N=C/c1cc(Cl)ccc1OCc1ccccc1Cl 0%
CCOc1ccc(Cl)cc1/C=N/O 10.1%
COc1cccc(C(=O)NCCC2=CCCCC2)c1 8.1%
COc1cc(/C=N/NC(N)=S)ccc1OCC(=O)Nc1ccc(C)c(C)c1 4.4%
CN1c2ccccc2C(C)(C)C12C=Nc1c(ccc3ccccc13)O2 (centres undefined) 0.3%
CN1c2ccccc2C(C)(C)C12C=Cc1cc(O)ccc1O2 (centres undefined) 27.8%
CC1=NN(C(=O)Cc2ccc([N+](=O)[O-])cc2)C(O)(c2ccccc2)C1 (centres undefined) -32.3%
CCOc1ccc(-c2nnc3sc(COc4ccccc4)nn23)cc1 8.3%
CCOc1ccc(-c2nnc3sc(COc4ccc(C)cc4)nn23)cc1 -25.7%
CCN(CC)S(=O)(=O)c1cc([N+](=O)[O-])ccc1NNC(=O)Nc1ccc(Cl)c(Cl)c1 -23.2%
Cc1cc(-c2nnc(SCC(=O)N3C(C)CCCC3C)o2)no1 (centres undefined) 0.5%
CCOC(=O)C1=C(O)/C(=C/c2cc(OC)c(OC)c(OC)c2)N=C1C -30.7%
CCOC(=O)C1=C(O)/C(=C\c2ccc(OC)c(OC)c2)N=C1C -24.6%
Cc1nn(-c2ccccc2)c(C)c1CCC(=O)O -21.2%
Cc1cc2cc(CN(CCCO)S(=O)(=O)c3cccc4nsnc34)c(=O)[nH]c2cc1C -57.9%
O=C(CCCn1c(SCC(=O)NCC2CCCO2)nc2ccccc2c1=O)NCC1CCCO1 (centres undefined) -4.3%
O=C(CCCn1c(SCC(=O)NCC2CCCO2)nc2ccccc2c1=O)NCc1ccccc1 (centres undefined) -31.1%
CC(C)(C)c1nn(-c2ccccc2)c2[nH]c(=O)c(CNc3ccc4c(c3)OCCO4)cc12 -71.4%
Cc1ccc(C(=O)CN(C(=O)c2ccc(Cl)c(Cl)c2)N2C(=O)C3CCCCC3C2=O)cc1 (centres undefined) -10.4%
O=C(/C=C/NNC(=O)c1cccc(Br)c1)c1cccc(Br)c1 -55.3%
CCC(=O)Nc1cccc(C(=O)/C=C/c2ccccc2)c1 -3.5%
O=C(CCN1C(=O)c2ccccc2C1=O)NC1=NCCS1 8.9%
CCOC(=O)C1=NN(c2ccccc2)C(=O)/C1=C\c1ccc(N(C)C)cc1 2.6%
CC1=NOC(=O)/C1=C/c1ccc(N(C)C)cc1 -1.4%
Cc1ccc(C(=O)Nc2nc3ccc(S(C)(=O)=O)cc3s2)s1 1.6%
Cc1ccc(CS/C(Nc2ccccc2C)=C(\C#N)C(=O)NCc2ccco2)c(C)c1 -32.5%
CC(C)Oc1ccc(CNC(=O)CC(c2ccccc2)c2cc(Cl)ccc2O)cc1 (centres undefined) -26.3%
COC(=O)CSc1nsc(SCC(=O)OC)c1C#N 13.1%
CCc1c(C#N)c(N)nc(SCC(=O)OCc2ccccc2)c1C#N 14.4%
CS(=O)(=O)NCCSCc1ccc(Cl)cc1 -9.2%
c1ccc2c(CSCCc3ccncc3)cccc2c1 -15.7%
c1ccc(SCCc2ccncc2)cc1 -3.2%
O=C(O)CSCc1ccc(Cl)cc1 -5.7%
CCn1c(C)c(C(C)=O)c(N2CCN(c3ccccc3)CC2)nc1=S -3.4%
O=C(NCc1ccc2c(c1)OCO2)C1CCCN(S(=O)(=O)c2cccc3nonc23)C1 (centres undefined) -13.3%
O=C1N2CCSC2=NC1(Nc1ccccn1)C(F)(F)F (centres undefined) 2%
CCC(CC)NC(=O)Cc1ccccc1[N+](=O)[O-] -5.8%
COc1ccc(CNC(=O)c2ccccc2[N+](=O)[O-])cc1 -9.5%
Cc1ccc(N(CC(=O)NCc2ccncc2)S(C)(=O)=O)cc1Cl -7%
O=C(CSc1nnc(Cn2nnc3ccccc32)o1)N(Cc1ccc(F)cc1)c1ccccc1 2.6%
CCSc1nc2c(cnn2-c2ccc(C)c(C)c2)c(=O)[nH]1 -20.6%
CCOC(=O)CN1C(=O)S/C(=C/c2ccc(N3CCCCC3)o2)C1=O -4.2%
COC(=O)CN1C(=O)S/C(=C/c2ccc(N3CCCCC3)o2)C1=O -25.9%

Reference: PubChem BioAssay AID690 (Sanford-Burnham Center for Chemical Genomics, 2007)
